Compound activity deposited in PubChem by National Center for Advancing Translational Sciences (NCATS).
ERK AVP inh: vasopressin-driven ERK pathway inhibition; Potency, µM (series often up to 57.5 µM), inactives show at the top dose activity, negative = inhibition, most hits filed as inhibitors; HEK293-V1b, vasopressin-stimulated pERK AlphaScreen; 72,000 compounds, 0.99% hits; further: nearly all actives have a fitted effect of over 55% in size
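qHTS, compounds titrated on V1b-expressing HEK293 cells. Preincubation 30 min at 37C, vasopressin 25 nM for 5 min, lysis 10 min, bead incubation 5 hr at room temperature.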
Bst PK mod: modulators of Bacillus stearothermophilus pyruvate kinase | purified pyruvate kinase, luminescence ATP production; ribose 5-phosphate activator present at AC10 | Potency, µM | 51,000 compounds, 1.2% hits | AID 361; in the data active means potency below about 11 µM; inconclusive means mostly about 12 µM to 25 µM;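 the screen sought inhibitors and activators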;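 further: scaled between full activation by ribose 5 phosphate and full inhibition by luteolin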
Luciferase inh: inhibitors of firefly luciferase; P08659; purified firefly luciferase, luminescence, 8 min; Potency, µM (doses to about 57.1 µM), for the others: top-dose activity change, negative = inhibition, actives largely listed as inhibitors; 72,000 compounds, 2.2% hits; AID 411; further: nearly all actives have a fitted effect of over 40% in size
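Luminescence read-out after 8 min at room temperature; enzyme reaction used luciferin plus 10 uM ATP (linear range) in imidazole buffer pH 7.2 with KCl, MgCl2, Tween 20 and BSA. Each sample was run as a titration.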
Tau filament bind: tau filament binding | Potency, µM (highest dose often 57.1 µM), for inactives: top-dose activity change, negative = inhibition | 71,000 compounds, 2% hits | P10636 | recombinant tau filaments, thioflavin S fluorescence, 15 h; filaments grown with octadecylsulfate alongside compound;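 further: actives lower thioflavin S fluorescence by blocking filaments or displacing dye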
Target sequence (P10636 whole entry, looked up): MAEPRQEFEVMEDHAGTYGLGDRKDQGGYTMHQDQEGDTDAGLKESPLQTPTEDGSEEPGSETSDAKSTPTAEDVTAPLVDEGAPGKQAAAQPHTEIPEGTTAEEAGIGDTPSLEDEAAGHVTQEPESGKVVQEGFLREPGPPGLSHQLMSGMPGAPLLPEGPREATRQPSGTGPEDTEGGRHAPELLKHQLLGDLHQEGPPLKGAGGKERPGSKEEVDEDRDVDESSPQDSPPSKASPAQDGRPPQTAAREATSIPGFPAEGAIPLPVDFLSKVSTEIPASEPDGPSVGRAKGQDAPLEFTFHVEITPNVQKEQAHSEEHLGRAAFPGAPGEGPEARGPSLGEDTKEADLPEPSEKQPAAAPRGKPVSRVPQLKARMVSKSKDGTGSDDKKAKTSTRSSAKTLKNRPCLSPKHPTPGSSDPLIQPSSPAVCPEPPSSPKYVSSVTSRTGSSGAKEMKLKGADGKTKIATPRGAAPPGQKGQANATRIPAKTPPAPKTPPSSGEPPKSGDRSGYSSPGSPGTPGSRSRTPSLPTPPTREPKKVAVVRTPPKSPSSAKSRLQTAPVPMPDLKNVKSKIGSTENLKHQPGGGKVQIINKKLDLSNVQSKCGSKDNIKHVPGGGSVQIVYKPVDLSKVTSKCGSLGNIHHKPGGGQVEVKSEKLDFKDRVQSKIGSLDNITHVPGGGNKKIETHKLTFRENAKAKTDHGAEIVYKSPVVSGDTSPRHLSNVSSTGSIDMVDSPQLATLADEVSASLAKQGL
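Recombinant tau protein (human, 1 uM final) plus 30 uM ODS in HEPES pH 7.4 with NaCl, DTT and thioflavine S. Compound present from the start; fluorescence at 510 nm after 15 h, 37 C.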
Pol III holo inh: DNA polymerase III holoenzyme inhibition; 71,000 compounds, 0.25% hits; reconstituted DNA polymerase III holoenzyme replication, biochemical; Potency, µM (doses to about 57.1 µM), inactives show at the top dose activity change, negative = inhibition
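Reconstituted *E. coli* holoenzyme (0.35 nM Pol III, 1 nM beta, 154 nM SSB, 2 nM primase) was preincubated with compound for 15 min at RT. Synthesis on 1.4 nM ssM13Gori ran 35 min, then was stopped with PicoGreen/EDTA and read as dsDNA fluorescence.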
15-hLO inh: 15-hLO (ALOX15) enzyme inhibition; purified 15hLO-1, xylenol orange hydroperoxide absorbance; Potency, µM (highest dose often 57.1 µM), without a hit: top-dose activity change, negative = inhibition, most hits filed as inhibitors; 74,000 compounds, 1.4% hits; AID 887; further: nearly all actives have a fitted effect of over 55% in size
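Purified human 15hLO-1 (40 nM) in 25 mM Hepes pH 7.5, 0.01% Triton X-100, preincubated 15 min RT with compound, then 50 uM arachidonic acid for 6 min. Hydroperoxide read by ferrous/xylenol orange, 30 min; 573/405 nm absorbance ratio gave progress.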
Numbers without * were called inactive; [ ] = remark or other dose. In the library only some 6% were active in any assay of this set; here they are far more common. Unless noted, the call rests on the fitted dose curve; in most records, active means well fitted curve in the direction sought with a large enough effect; inconclusive means small, poorly fitted or top-dose-only effect, or another doubt; inactive means no such curve, though single readings can be large; an effect the other way counts as inactive or inconclusive. Unless noted, on the % scale 0 is the no-effect control and ±100 the full control effect; potency means the concentration at half of the fitted maximal effect.

`CCn1c(=O)cc(OCC(=O)Nc2ccccc2N2CCN(C)CC2)c2ccccc21` gave ERK AVP inh -25%, Luciferase inh 2%, Tau filament bind 37%, Pol III holo inh -9% and 15-hLO inh 1%.
For CC(C)Nc1nc(C#N)nc(NC(C)C)n1 the results were ERK AVP inh inconclusive, Bst PK mod >57, Luciferase inh 2%, Tau filament bind 13µM*, Pol III holo inh -4% and 15-hLO inh -5%.
`CCCC[S@@](=N)(=O)CC[C@@H](N)C(=O)O` gave ERK AVP inh 14%, Luciferase inh 3%, Tau filament bind 8%, Pol III holo inh -6% and 15-hLO inh -5%.
`Cc1ccc(O)c(CNc2ccccn2)c1` gave ERK AVP inh -15%, Bst PK mod >57, Luciferase inh -8%, Tau filament bind 8%, Pol III holo inh 0% and 15-hLO inh 5%.
For O=c1cc(C(F)F)oc2c1ccc1ccccc12 the results were ERK AVP inh -11%, Luciferase inh -2%, Tau filament bind -13%, Pol III holo inh -6% and 15-hLO inh 13µM*.
Cc1nc2cnc(N3CCOCC3)nc2n(CCc2ccccc2)c1=O was read as ERK AVP inh inconclusive, Luciferase inh 1%[11.4 µM], Tau filament bind -2%, Pol III holo inh -15% and 15-hLO inh 8%.
Screening COc1cccc(C(c2sc3nc(C)nn3c2O)N2CCN(c3ccccc3F)CC2)c1 (configuration not stated) returned Luciferase inh 1%, Tau filament bind -14%, Pol III holo inh -5% and 15-hLO inh -10%.
Screening COc1ccc(CNc2ccnc(-c3c(C)noc3C)n2)c(OC)c1 returned ERK AVP inh inconclusive, Luciferase inh 0%[2.29 µM], Tau filament bind -10%, Pol III holo inh -1% and 15-hLO inh 25µM*.
Screening Cc1ncoc1C(=O)Nc1ccccc1C(N)=O returned ERK AVP inh 2%, Bst PK mod >57, Luciferase inh 0%, Tau filament bind -4%, Pol III holo inh 0% and 15-hLO inh 8%.
Screening COc1ccc(C2=NOC(CN3C(=O)c4ccccc4S3(=O)=O)C2)cc1 (configuration not stated) returned ERK AVP inh -5%, Bst PK mod inactive, Luciferase inh 16µM*, Tau filament bind -7%, Pol III holo inh -9% and 15-hLO inh 8%.
Screening CN(C)C(=O)c1ccc(-c2nc(NCc3cccnc3)c3ccccc3n2)cc1 returned ERK AVP inh -7%, Luciferase inh -1%[2.29 µM], Tau filament bind -4%, Pol III holo inh -4% and 15-hLO inh -19%.
Clc1ccccc1-c1nccc(-n2ccnc2)n1 was read as ERK AVP inh inconclusive, Luciferase inh -1%[2.29 µM], Tau filament bind 12%, Pol III holo inh -10% and 15-hLO inh inconclusive.
`CC(C)N(CCC(=O)c1ccc2ccccc2c1)Cc1ccccc1` gave ERK AVP inh 32µM*, Luciferase inh -1%, Tau filament bind -3%, Pol III holo inh 3% and 15-hLO inh inconclusive.
`COc1ccccc1OCc1nc(C#N)c(N2CCC(C(N)=O)CC2)o1` gave ERK AVP inh 14%, Bst PK mod >57, Luciferase inh 1%, Tau filament bind -4%, Pol III holo inh -10% and 15-hLO inh 2%.
Screening COc1ccc(C(c2nnnn2Cc2ccc(F)cc2)N2CCN(c3ccccc3)CC2)cc1 (configuration not stated) returned ERK AVP inh -12%, Bst PK mod >57, Luciferase inh 0%, Tau filament bind -2%, Pol III holo inh -5% and 15-hLO inh -5%.
Screening CC(C)=CC(=O)Nc1ccc(Br)cc1 returned ERK AVP inh -14%, Luciferase inh 20µM*, Tau filament bind -4%, Pol III holo inh 1% and 15-hLO inh -4%.
`C=Cc1ccc(C=C)cc1` gave ERK AVP inh 0%, Tau filament bind 13%, Pol III holo inh 12% and 15-hLO inh -16%.
For O=S1(=O)c2cccc3cccc(c23)N1Cc1ccc(-c2nnco2)cc1 the results were ERK AVP inh -19%, Bst PK mod 1.5*, Luciferase inh 1%, Tau filament bind 40%, Pol III holo inh -4% and 15-hLO inh -2%.
For CCCCCSc1nnc(-c2cc(Br)ccc2N)c(=O)[nH]1 the results were ERK AVP inh inconclusive, Bst PK mod >57, Luciferase inh 4%, Tau filament bind 10µM*, Pol III holo inh -8% and 15-hLO inh -8%.
Screening O=C(CSc1nnnn1C1CCCC1)c1ccc2c(c1)OCCO2 returned ERK AVP inh -6%, Bst PK mod inactive, Luciferase inh 7.9µM*, Tau filament bind 5%, Pol III holo inh -1% and 15-hLO inh -2%.
Screening COc1cccc(Cn2c(=O)c(-c3cc(F)cc(F)c3)nc3cncnc32)c1 returned ERK AVP inh inconclusive, Luciferase inh 1%[11.4 µM], Tau filament bind 13µM*, Pol III holo inh -9% and 15-hLO inh 3%.
Screening O=c1cc(-c2ccccc2)oc2cc(O[C@H]3O[C@H](CO)[C@@H](O)[C@H](O)[C@@H]3O)c(O)c(O)c12 returned Luciferase inh -1%[11.4 µM], Tau filament bind inconclusive and Pol III holo inh -9%.
CC1CCCN(Cc2nc3c(c(=O)n(C)c(=O)n3C)n2Cc2c(F)cccc2Cl)C1 (configuration not stated) was read as Luciferase inh 6.3µM*, Tau filament bind 214%, Pol III holo inh -2% and 15-hLO inh -6%.
Cn1cc(-c2nc3ccccc3[nH]2)c2ccccc21 was read as ERK AVP inh -22%, Bst PK mod inconclusive, Luciferase inh 13µM*, Tau filament bind 112%, Pol III holo inh 3% and 15-hLO inh -2%.
For CCn1nc(C(=O)OCC(=O)c2ccc3c(c2)OCCO3)c2ccccc2c1=O the results were ERK AVP inh 4%, Bst PK mod inconclusive, Luciferase inh 13µM*, Tau filament bind -5%, Pol III holo inh inconclusive and 15-hLO inh -8%.
For O=c1oc2ccccc2cc1-c1nc2ccccc2o1 the results were ERK AVP inh 26%, Bst PK mod inconclusive, Luciferase inh 16µM*, Tau filament bind -24%, Pol III holo inh -3% and 15-hLO inh 0%.
COc1ccc(C2c3c(oc4ccccc4c3=O)C(=O)N2c2ccccn2)cc1OC (configuration not stated) was read as ERK AVP inh -14%, Luciferase inh 1%, Tau filament bind -7%, Pol III holo inh 2% and 15-hLO inh 11%.
